Among all 52,000 compounds or so, about 4,300 (8.3%) were called active. The full list was thinned out, with actives kept by preference. Unmarked numbers belong to inactive results. Rule as the data show it: active = survival mostly below about 52% (no sharp cut-off); inactive = mostly above about 56%.

For the experiment, the system named is DeltatarO mutant. The experiment can be described thus: growth inhibition of S. aureus wild type versus tarO mutant, primary screen, teichoic acid synthesis inhibitors, RN4220, OD600 (AID 463173). Particulars: OD600, 18 h, hits give low values, screened at 18.75 µg/mL (by protocol).
Turning to `COc1ccc(-c2cc(=O)oc3c4c(ccc23)OCN(Cc2ccccc2)C4)cc1`, the survival was 82%.
`Cc1ccc(S(=O)(=O)C(CNC(=O)Cc2ccc(Cl)cc2)c2cccs2)cc1` (configuration not stated): the survival was 85%.
Take `Cc1ccc(Cl)cc1NC(c1ccc(F)cc1)c1nnc(-c2ccccc2)o1` (configuration not stated): the survival is 86%.
For `Cc1cccc(C(=O)NCc2nc3ccccc3n2Cc2ccccc2Cl)c1`, the survival is 106%.
The figure for `Cc1ccc(-n2ncc3c(N4CCN(C)CC4)ncnc32)cc1` is 81%; for `COc1ccc(NC(=O)N2CCOc3ccc(Cl)cc32)cc1` it is 44% (active).
With `CCc1[nH]nc2c1C(c1ccc(F)c(Oc3ccccc3)c1)C(C#N)=C(N)O2` (configuration not stated), the survival was 80%.
Consider `CC(=O)c1cccc(NC(=O)c2ccc(Cl)c(S(=O)(=O)N3CCOCC3)c2)c1`, for which the survival was 73%.
`CCOC(=O)c1c(C)[nH]c(C)c1S(=O)(=O)N(C)CC(=O)Nc1ccc(C)cc1C`: the survival is 95%.
In the case of `COc1ccc(CCNC(=O)CSc2n[nH]c(-c3ccccc3Cl)n2)cc1OC` it was 101%; in that of `COc1cccc(Cc2nc3ccccc3nc2SCC(=O)Nc2cc(OC)ccc2OC)c1`, 47% (active); in that of `COc1ccc(OCC(O)Cn2c(C(C)C)nc3ccccc32)cc1` (configuration not stated), 88%.
As to `O=C(Nc1ccccc1F)C(Cc1ccccc1)N1Cc2ccccc2C1=O` (configuration not stated), the survival is 60%.
The figure for `COc1ccc(C(=O)Nc2ccc(C(=O)OCc3cc(=O)n4nc(C5CC5)sc4n3)cc2)cc1` is -1% (active); for `COc1ccc(NS(=O)(=O)c2cc3[nH]c(=O)c(=O)[nH]c3cc2C)cc1Cl` it is 94%; for `CCOc1ccc(CCNC(=O)c2ccc3c(c2)c(C)c(C)n3Cc2ccccc2)cc1OCC` it is 83%.
In the case of `CC(C)Oc1ccc(C(=O)Nc2nnc3n2CCS3)cc1` it was 124%; in that of `FC(F)(F)c1cccc(Nc2c3c(nc4ccc(Cl)cc24)CCC3)c1`, 9% (active); in that of `CCC(C)(C)n1nnnc1CN(Cc1ccc(Cl)cc1)CC1CCCO1` (configuration not stated), 76%.
For the molecule `O=S(=O)(NCCc1csc2nc(-c3ccccc3)nn12)c1cccs1`, the survival is 72%.
The figure for `Cc1ccc2c(=O)cc(C(=O)Nc3c(C(=O)c4ccccc4)oc4ccccc34)oc2c1C` is 82%; for `C=Cc1ccc(Cn2c(C(=O)O)c(CNCc3ccc(F)cc3)c3ccc(C)cc32)cc1` it is 86%; for `Cc1c(C(=O)N(Cc2ccc(N(C)C)cc2)C2CCS(=O)(=O)C2)oc2ccccc12` (configuration not stated) it is 42% (active).
For `CCOC(=O)C1CCN(C(=O)c2ccc3c(c2)sc2nc(-c4ccc(OCC)cc4)cn23)CC1`, the survival is 69%.
In the case of `COc1ccc(CCNC(=O)CCc2cn(Cc3ccc(C)cc3)c3ccccc23)c(OC)c1OC`, the survival is 52%.
The figure for `COc1ccc(C2C=C(c3ccc(Cl)c(Cl)c3)Nc3ncnn32)cc1` (configuration not stated) is 6% (active); for `CCCCN(CC)CCNC(=O)C1CCCN(S(=O)(=O)c2cccc3nsnc23)C1` (configuration not stated) it is 117%; for `Cc1ccc(-n2ncc3c(NC4CCCCCC4)ncnc32)cc1Cl` it is 66%.
Take `COc1ccc2nc(SCC(=O)O)[nH]c2c1`: the survival is 104%.
On to `Cc1ccc(CCNC(=O)c2ccc3c(c2)N(Cc2ccc(F)cc2)CCS3)cc1`, for which the survival is 71%.
Regarding `Cc1ccc2c(c1)C(c1ccc(F)cc1)N(C(=O)COc1ccc(Cl)cc1Cl)CC(=O)N2` (configuration not stated), the survival was 45% (active).
The figure for `O=C(Cc1ccccc1)NC1CC(=O)N(c2ccccc2)C1` (configuration not stated) is 87%; for `COc1ccc(-c2cc(C(=O)N3CCN(c4ccc(F)cc4)CC3)no2)cc1OC` it is 57%.
`CC(CNc1nc2ccccc2c2nc(-c3ccccc3)nn12)c1ccccc1` (configuration not stated): the survival was 121%.
As for `Cc1cccc(Cc2c(C)nc3nc(SCc4ccccc4C)nn3c2C)c1`, the survival was 95%.
The figure for `CCOc1ccc(-n2c(=O)c3c(C)c(C)sc3n(CC(=O)N(CC)Cc3ccccc3)c2=O)cc1` is 45% (active); for `CC(=O)Nc1ccc(NC(=O)CSc2nc3ccccc3nc2N2CCC(C)CC2)cc1` it is 75%.
Turning to `Cc1nn(-c2ccc(F)cc2)c(-n2cccc2)c1C(=O)NCCCN1CCN(c2cccc(Cl)c2)CC1`, the survival was 94%.
The figure for `O=C(CCN1N=C(c2ccccc2)CCC1=O)NCCc1ccc(Cl)cc1` is 122%; for `O=C(Cc1ccc(F)cc1)NCCc1csc2nc(-c3ccc(Cl)cc3)nn12` it is 95%; for `COc1ccc(N(C(=O)c2snc(C(N)=O)c2N)C(C(=O)NCc2ccc(F)cc2)c2ccc(C)o2)c(OC)c1` (configuration not stated) it is 67%.
For `CCc1ccccc1NC(=O)Cn1c(=O)c2cccn2c2ccc(F)cc21`, the survival was 83%.
In the case of `CCN(c1ccc(OC)cc1)S(=O)(=O)c1ccc2[nH]c(=O)ccc2c1` it was 79%; in that of `CCn1c(=O)c2cc(C(=O)N(CC(C)C)CC(C)C)sc2c2ccccc21`, -4% (active).
For `CS(=O)(=O)N(CC(=O)NCCc1ccccc1)c1cc(C(F)(F)F)ccc1Cl`, the survival is 68%.
In the case of `O=S(=O)(NCc1ccc(F)cc1)c1ccc2[nH]c3c(c2c1)CCCCC3`, the survival is 61%.
In the case of `CCC(CO)Nc1ncnc2c1cnn2-c1ccc(C)cc1` (configuration not stated) it was -5% (active); in that of `O=C(Nc1cc(-c2nc3ccccc3o2)ccc1Cl)c1cccc2c(Cl)cccc12`, 56%.
For the molecule `CCc1ccc2occ(CC(=O)Nc3sc4c(c3C(=O)NCCOC)CCCC4)c2c1`, the survival was 77%.
In the case of `Cc1ccc(-n2ncc3c(NCc4ccccc4)ncnc32)cc1C` it was 70%; in that of `Cc1cc(C)c(S(=O)(=O)n2cnc(C)c2)c(C)c1`, 95%.
Turning to `CCCCN1C(=O)c2[nH]nc(-c3ccccc3O)c2C1c1cccc(OCc2ccccc2)c1` (configuration not stated), the survival was 18% (active).
`Cn1cnnc1SCC(=O)O`: the survival was 85%.
In the case of `O=CN1CCN(S(=O)(=O)c2ccc(S(=O)(=O)NC3CC3)cc2)CC1`, the survival is 72%.
The figure for `CCOC(=O)c1cc(NC(=O)c2ccc(F)cc2)c(=O)n2c1oc1ccccc12` is 54%.
Take `Cc1ccc(C(=O)c2oc3ccccc3c2NC(=O)COc2ccc(Cl)c(C)c2)cc1`: the survival was 90%.
In the case of `O=C(CN1CCC(NC(=O)Nc2ccccc2-c2ccccc2)CC1)NCc1ccco1` it was 78%.
The figure for `Cc1ccc(-n2ncc3c(=O)n(Cc4ccccc4C)cnc32)cc1C` is 127%.
As for `Cc1nc2ccn(Cc3cccs3)c(=O)c2cc1C(=O)NCc1ccccc1`, the survival was 78%.
Take `CCN(CC)c1cc(C)c2cc(NC(=O)c3cccc(OC)c3)ccc2n1`: the survival is 40%.
In the case of `COc1ccc(S(=O)(=O)N(Cc2nc(-c3cccc(C)c3)no2)C2CCCCC2)cc1` it was 57%; in that of `Cc1nc(SCC(=O)N2c3ccccc3CCc3ccccc32)n[nH]1`, 102%.
The figure for `COc1ccc(NC(=O)c2nnn(Cc3nc(-c4cc(OC)c(OC)c(OC)c4)oc3C)c2C)cc1` is 61%; for `CCNC(=O)c1c(NC(=O)c2nc(S(=O)(=O)CC)ncc2Cl)sc2c1CCCC2` it is 34% (active).
The figure for `O=C(c1cc2nc(-c3ccccc3)cc(C(F)(F)F)n2n1)N1CCCC1` is 78%.
As to `COC(=O)c1c(NC(=O)CCCOc2cccc(C)c2)sc2c1CCC2`, the survival was 15% (active).
In the case of `Cc1oc2ncnc(N3CCCCC3)c2c1C(=O)NCC1CCN(Cc2cccc(F)c2)CC1` it was -5% (active); in that of `Cc1ccc(NC(=O)C(C)n2nnc3sc4c(c3c2=O)CCCC4)cc1Cl` (configuration not stated), 82%.
As to `CCOC(=O)c1c(N)sc2c(OC)c(Br)ccc12`, the survival was 1% (active).
Take `COc1cccc(-c2noc(COc3cccc(C)c3C)n2)c1`: the survival was 84%.
`CN1CCc2nc3sc(C(=O)Nc4c(F)cccc4F)c(N)c3cc2C1`: the survival was 153%.
The figure for `COc1cccc(/C=C(\C#N)C(=O)Nc2ccc(NC(C)=O)cc2)c1OC` is 89%.
In the case of `CCc1ccccc1N1CC(c2nc3ccccc3n2Cc2cccc(C)c2)CC1=O` (configuration not stated) it was 66%; in that of `CC(C)NC(=O)CCSc1nc(-c2ccc3c(c2)OCO3)cc(C(F)(F)F)n1`, 57%; in that of `Cc1ccc(S(=O)(=O)c2nnn3c2nc(NC2CCCCC2)c2sccc23)cc1C`, 35% (active).
The figure for `COc1ccc(-c2nc3cc(C)ccn3c2NC(=O)c2ccc(F)cc2)cc1` is 37% (active); for `O=C(NCCN1CCN(c2ccccc2)CC1)Nc1ccccc1Br` it is 87%.
For the molecule `CN(C)c1ccc(C(=O)Nc2cccc(-c3nc4cccnc4s3)c2)cc1`, the survival was 49%.
Regarding `O=C(NCc1ccccc1)c1cccn1-c1nnc(N2CCCC2)s1`, the survival is 55%.
The figure for `Cc1ccc2c(c1)c(=O)c(S(=O)(=O)c1ccc(F)cc1)cn2CC(=O)Nc1ccc2c(c1)OCO2` is 70%.
The figure for `Cc1ccc2cccc(NC(=O)c3ccc(-c4ccc(Br)cc4)o3)c2n1` is 59% (active); for `Cc1ccc(C(=O)Nc2c(C(=O)NC(C)(C)C)oc3ccccc23)cc1` it is 32% (active).
The figure for `CC1=C(C(=O)Nc2cccc(C)c2C)C2(CCCCC2)OC1=O` is 89%.
With `Cc1cc(C)c2c(n1)SCC(=O)N2CC(=O)Nc1c(C)cccc1C`, the survival is 98%.
In the case of `COc1ccc(-n2c(SCC(=O)c3ccccc3)nc3c([nH]c4ccccc43)c2=O)cc1` it was 98%.
The figure for `CSc1ncc(Cl)c(C(=O)Nc2ccc(S(=O)(=O)N3CCCC(C)C3)cc2)n1` (configuration not stated) is 79%; for `Cn1c(-c2ccc3c(c2)OCO3)cnc1NCc1cc(Cl)ccc1O` it is 70%; for `COc1cc(NC(=O)CCc2c(C)nc3c4c(C)cc(C)nc4nn3c2C)cc(OC)c1` it is 74%.
For the molecule `CC(Nc1ccc(-c2nc(-c3cccnc3)no2)cc1[N+](=O)[O-])c1ccccc1` (configuration not stated), the survival is 79%.
In the case of `CCOc1cc(S(=O)(=O)NCCc2c(C)[nH]c3ccc(C)cc23)ccc1Br` it was 92%; in that of `CN(C)S(=O)(=O)Nc1ccc(-c2cn3ccsc3n2)cc1`, 55%.
In the case of `O=C(CCCCn1c(=O)c2ccccc2n(CC(=O)Nc2ccc(F)cc2F)c1=O)NCCc1ccccc1` it was 92%.

For the origin of these results see PubChem BioAssay AID463173 (ICCB-Longwood Screening Facility, Harvard Medical School, 2010).
